Assays:
Plasmodium falciparum = assay: GSK_TCMDC: Inhibition of Plasmodium falciparum 3D7 in whole red blood cells, using parasite LDH activity as an index of growth. Test compounds present at 2uM; assay type: functional
HepG2 = assay: GSK_TCMDC: Percent inhibition of human HepG2 cell line. Test compounds present at 10uM.; assay type: functional

Row | Compound | Inhibition (Plasmodium falciparum) | Inhibition (HepG2)
1 | CCS(=O)(=O)c1ccc(/C(=N/OC)c2ccc[nH]2)cc1 | 85% | 0%
2 | COc1ccc2c(c1)C(C)(CCCN(C)C)C(=O)N2C.O=C(O)C(=O)O (stereo unspecified) | 93% | 8%
3 | Cc1ccc(-c2cnc3[nH]cc(-c4ccc(C(=O)O)c(C)c4)c3c2)cc1C.O=C(O)C(F)(F)F | 96% | 37%
4 | CN(C)Cc1cccc(-c2ccc(NC(=O)c3ccc4c(=O)n(Cc5cnn(C)c5)cnc4c3)cc2)c1 | 80% | 12%
5 | Cc1ccc(Nc2c3ccccc3nc3ccc(C)cc23)cc1 | 88% | 26%
6 | COc1ccc(C2CC(c3cccs3)=NN2C(=O)COc2cccc(C(C)=O)c2)cc1OC (stereo unspecified) | 99% | 10%
7 | Cc1cc(OCCCN2CCC(NC(=O)c3ccc(Br)cc3)C2)c2ccccc2n1 (stereo unspecified) | 85% | 13%
8 | CN(C)c1ccc(NC(=O)Nc2ccnc3ccccc23)cc1Br.Cl | 98% | 21%
9 | CCN(CC)CCCN(C(=O)Nc1cc(F)cc(F)c1)c1nc(-c2ccc(F)cc2)cs1 | 82% | 27%
10 | CCCN1CCN(CCNc2c3ccccc3nc3ccccc23)CC1 | 88% | 13%
11 | COc1ccc(CCN2CC[C@H](CNc3nc(-c4ccccc4)nc4ccccc34)C2)cc1S(N)(=O)=O.O=C(O)C(F)(F)F | 85% | 54%
12 | O=C(Nc1cccc(-c2nn3ccccc3c2-c2ccnc(Nc3cccc(F)c3)n2)c1)C1CCCCC1 | 85% | 44%
13 | Brc1ccsc1-c1nc(NC2CCN(Cc3ccccc3)CC2)no1 | 80% | 0%
